{"source": "the antibiotic and cytotoxicity screens of Wong et al. (2023)", "note": "The campaign covered roughly 39,000 compounds. About 3,300 (8.5%) were called active. The sample as a whole holds a higher share of actives than the screen did."}
{"tested_on": "HepG2", "test": "cytotoxicity call (relative viability < 0.9)", "conditions": "10 µM"}
{"smiles": "Cc1ccc(S(=O)(=O)N(C)C[C@H]2Oc3ccc(NC(=O)NC(C)C)cc3C(=O)N([C@@H](C)CO)C[C@@H]2C)cc1", "cytotoxicity call": "inactive"}
{"smiles": "COc1ccc(CN(C)C[C@@H]2OCCCC[C@@H](C)Oc3ccc(NC(=O)Cc4ccccc4)cc3C(=O)N([C@H](C)CO)C[C@H]2C)cc1", "cytotoxicity call": "inactive"}
{"smiles": "C[C@H](CO)N1C[C@H](C)[C@H](CN(C)Cc2ccc(Cl)c(Cl)c2)Oc2ccc(NC(=O)Nc3ccccc3)cc2CC1=O", "cytotoxicity call": "active"}
{"smiles": "N[C@@H](CC(=O)Nc1ccc(Cl)cc1)C(=O)O", "cytotoxicity call": "inactive"}
{"smiles": "C[C@@H]1CN([C@H](C)CO)C(=O)Cc2cc(NC(=O)Nc3cccc4ccccc34)ccc2O[C@H]1CN(C)Cc1ccc(C(F)(F)F)cc1", "cytotoxicity call": "inactive"}
{"smiles": "C[C@@H]1CN([C@H](C)CO)C(=O)c2cc(NC(=O)C3CCCCC3)ccc2O[C@@H](C)CCCCO[C@H]1CN(C)C(=O)c1ccccc1", "cytotoxicity call": "inactive"}
{"smiles": "Cc1ccc(S(=O)(=O)Nc2ccc3c(c2)C(=O)N([C@@H](C)CO)C[C@@H](C)[C@@H](CN(C)C(=O)NC(C)C)O3)cc1", "cytotoxicity call": "inactive"}
{"smiles": "C[C@H]1CCCCO[C@@H](CN(C)C(=O)NC2CCCCC2)[C@@H](C)CN([C@@H](C)CO)C(=O)c2cc(NC(=O)NC3CCCCC3)ccc2O1", "cytotoxicity call": "inactive"}
{"smiles": "COc1ccc(NC(=O)N(C)C[C@@H]2OCCCC[C@H](C)Oc3ccc(NC(=O)c4ccccc4)cc3C(=O)N([C@H](C)CO)C[C@@H]2C)cc1", "cytotoxicity call": "inactive"}
{"smiles": "CC(=O)N(C[C@@H](O)CO)c1c(I)c(C(=O)NC[C@@H](O)CO)c(I)c(C(=O)NC[C@@H](O)CO)c1I", "cytotoxicity call": "inactive"}
{"smiles": "Cc1noc(C)c1NC(=O)N(C)C[C@H]1Oc2ccc(NC(=O)NC(C)C)cc2CC(=O)N([C@H](C)CO)C[C@H]1C", "cytotoxicity call": "inactive"}
{"smiles": "C[C@H](CO)N1C[C@H](C)[C@H](CN(C)S(=O)(=O)c2ccc(Cl)cc2)Oc2ccc(NC(=O)Nc3ccc(C(F)(F)F)cc3)cc2CC1=O", "cytotoxicity call": "active"}
{"smiles": "C[C@@H]1CCCCO[C@H](CN(C)Cc2ccncc2)[C@@H](C)CN([C@H](C)CO)C(=O)c2cc(NC(=O)Nc3ccc4c(c3)OCO4)ccc2O1", "cytotoxicity call": "inactive"}
{"smiles": "COCC(=O)Nc1ccc2c(c1)C(=O)N(C)C[C@@H](OC)[C@H](C)CN(Cc1ccccc1OC)[C@H](C)CO2", "cytotoxicity call": "inactive"}
{"smiles": "C[C@H]1CN([C@@H](C)CO)C(=O)c2cc(NC(=O)Nc3ccc(F)cc3)ccc2O[C@H]1CN(C)Cc1ccc(C(F)(F)F)cc1", "cytotoxicity call": "inactive"}
{"smiles": "C[C@@H]1CN([C@@H](C)CO)S(=O)(=O)c2ccc(C#Cc3ccc(F)cc3)cc2O[C@H]1CN(C)S(=O)(=O)c1cn(C)cn1", "cytotoxicity call": "inactive"}
{"smiles": "COCC(=O)N(C)C[C@@H]1Oc2cc(C#C[C@@H](C)O)ccc2S(=O)(=O)N([C@H](C)CO)C[C@@H]1C", "cytotoxicity call": "inactive"}
{"smiles": "O=C(C[C@H]1CC[C@@H](NS(=O)(=O)c2ccccc2F)[C@H](CO)O1)NCCCN1CCOCC1", "cytotoxicity call": "inactive"}
{"smiles": "O=C(C[C@H]1CC[C@H]2NC[C@@H](O)COC[C@@H]2O1)NCCN1CCCC1", "cytotoxicity call": "inactive"}
{"smiles": "CCOC(=O)[C@H](Cc1c[nH]c2ccccc12)NC(=O)Cn1cc(CN2C(=O)COC[C@H]2c2ccccc2)nn1", "cytotoxicity call": "active"}
{"smiles": "C[C@H]1CN([C@@H](C)CO)C(=O)c2cc(NS(=O)(=O)c3ccccc3)ccc2O[C@H]1CN(C)Cc1ccc(Cl)c(Cl)c1", "cytotoxicity call": "inactive"}
{"smiles": "COc1cccc(NC(=O)N[C@H]2CC[C@H](CC(=O)N3CCN(C)CC3)O[C@H]2CO)c1", "cytotoxicity call": "inactive"}
{"smiles": "C[C@@H]1CN([C@@H](C)CO)C(=O)c2cc(NC(=O)CCC(F)(F)F)ccc2O[C@@H](C)CCCCO[C@@H]1CN(C)Cc1ccc(C(=O)O)cc1", "cytotoxicity call": "inactive"}
{"smiles": "C[C@@H]1CN([C@H](C)CO)C(=O)Cc2cc(NC(=O)Cn3cnnn3)ccc2O[C@H]1CN(C)Cc1ccc2c(c1)OCO2", "cytotoxicity call": "inactive"}
{"smiles": "C[C@H]1CN([C@@H](C)CO)S(=O)(=O)c2ccc(C#Cc3ccccc3)cc2O[C@@H]1CN(C)C(=O)c1ccccn1", "cytotoxicity call": "inactive"}
{"smiles": "O=C(C[C@@H]1C[C@H]2c3cc(NC(=O)NC4CCCC4)ccc3O[C@H]2[C@H](CO)O1)NCc1ccc(-c2ccccc2)cc1", "cytotoxicity call": "active"}
{"smiles": "CC1(C)CC(=O)c2c(C(F)(F)F)nn(-c3ccc(C(N)=O)c(O[C@H]4CC[C@H](N)CC4)c3)c2C1", "cytotoxicity call": "inactive"}
{"smiles": "Cc1ccc(S(=O)(=O)Nc2cccc3c2O[C@H](CN(C)Cc2ccc(Cl)c(Cl)c2)[C@H](C)CN([C@H](C)CO)C3=O)cc1", "cytotoxicity call": "inactive"}
{"smiles": "C[C@@H]1CN([C@H](C)CO)S(=O)(=O)c2ccc(Br)cc2O[C@H]1CN(C)C(=O)Nc1ccccc1", "cytotoxicity call": "inactive"}
{"smiles": "C[C@@H]1CN([C@H](C)CO)C(=O)Cc2cc(NC(=O)Nc3ccc(C(F)(F)F)cc3)ccc2O[C@H]1CN(C)S(C)(=O)=O", "cytotoxicity call": "inactive"}
{"smiles": "CCc1ccc(/C=C2\\SC(=O)N(CCCCCCNC(=O)c3ccc(Nc4ccc([N+](=O)[O-])c5nonc45)cc3)C2=O)cc1", "cytotoxicity call": "inactive"}
{"smiles": "CC(C)OC(=O)c1cn(Cc2c(F)cccc2F)c2sc(-c3ccc(NC(=O)C(C)C)cc3)c(CN(C)Cc3ccccc3)c2c1=O", "cytotoxicity call": "active"}
{"smiles": "C[C@@H]1CN([C@@H](C)CO)S(=O)(=O)c2ccc(-c3cccc(F)c3)cc2O[C@@H]1CN(C)S(C)(=O)=O", "cytotoxicity call": "inactive"}
{"smiles": "C[C@H](CO)N1C[C@H](C)[C@H](CN(C)Cc2ccc(-c3ccccc3)cc2)Oc2ccc(NS(=O)(=O)c3ccc(Cl)cc3)cc2C1=O", "cytotoxicity call": "active"}
{"smiles": "CNCc1ccncc1", "cytotoxicity call": "inactive"}
{"smiles": "C[C@H](CO)N1C[C@H](C)[C@@H](CN(C)Cc2ccc3c(c2)OCO3)OCCCC[C@H](C)Oc2ccc(NS(=O)(=O)c3ccc(Cl)cc3)cc2C1=O", "cytotoxicity call": "inactive"}
{"smiles": "C[C@@H]1CCCCO[C@@H](CN(C)Cc2ccncc2)[C@H](C)CN([C@H](C)CO)C(=O)c2cc(NS(=O)(=O)c3ccc(Cl)cc3)ccc2O1", "cytotoxicity call": "inactive"}
{"smiles": "C[C@@H]1CN([C@@H](C)CO)C(=O)Cc2cc(NC(=O)Nc3cccc4ccccc34)ccc2O[C@@H]1CN(C)Cc1ccc2c(c1)OCO2", "cytotoxicity call": "active"}
{"smiles": "C[C@@H]1CN([C@H](C)CO)C(=O)c2cccc(NC(=O)c3ccncc3)c2O[C@@H]1CN(C)S(=O)(=O)c1cn(C)cn1", "cytotoxicity call": "inactive"}
{"smiles": "Cc1noc(C)c1NC(=O)Nc1ccc2c(c1)CC(=O)N([C@H](C)CO)C[C@@H](C)[C@H](CN(C)Cc1ccc(Cl)c(Cl)c1)O2", "cytotoxicity call": "inactive"}
{"smiles": "CC(C)(C)NC(=O)[C@@H]1C[C@@H]2CCCC[C@@H]2CN1C[C@@H](O)[C@H](Cc1ccccc1)NC(=O)[C@H](CC(N)=O)NC(=O)c1ccc2ccccc2n1", "cytotoxicity call": "inactive"}
{"smiles": "C[C@H]1CCCCO[C@H](CN(C)C(=O)Nc2ccc3c(c2)OCO3)[C@@H](C)CN([C@@H](C)CO)C(=O)c2cc(NC(=O)C3CCCCC3)ccc2O1", "cytotoxicity call": "inactive"}
{"smiles": "Cc1ccc(S(=O)(=O)Nc2ccc3c(c2)C(=O)N([C@@H](C)CO)C[C@H](C)[C@H](CN(C)Cc2ccc(C(F)(F)F)cc2)OCCCC[C@@H](C)O3)cc1", "cytotoxicity call": "inactive"}
